Publication PMC13494018

B1: design_622_fcc41892-afde-4fb9-b6e8-b664fffd6a75_1277_dldesign_0_cycle1_af2pred (protein)
chain: SEEIIKKAEEIKEKAEKLLKEAAKLTPEQQKAAIKEMSKNLGELTELAKTASPEELKVINEAMNAAAKASVALAAKAA
B2: design_622_fcc41892-afde-4fb9-b6e8-b664fffd6a75_2191_dldesign_0_cycle1_af2pred (protein)
chain: MKEEVEKLKKEAEKLVKEAKAAAEAGDSGKAVSLASEAFKVARELEKLPESKELGKELKAKAHEVLTLAAK
B3: design_622_fcc41892-afde-4fb9-b6e8-b664fffd6a75_1048_dldesign_0_cycle1_af2pred (protein)
chain: NPAVERARNVAEYAKQLIDFATANPAVPQALVDAAKAVLEAATKAAKEAEEDPSKAPEVLKRADEALAQANAISAQAAKAATAA
B4: design_622_fcc41892-afde-4fb9-b6e8-b664fffd6a75_2329_dldesign_0_cycle1_af2pred (protein)
chain: AALREEAKKRVDAAVAAADAAAAADPLAGAIAYGELAVETARLAAELARADPAAGAEMRAKLVDISQKAIALALAAG
B5: design_622_fcc41892-afde-4fb9-b6e8-b664fffd6a75_1873_dldesign_0_cycle1_af2pred (protein)
chain: NALVQAGKIAAQAAVSLAKNAIAHADEMSPEGLQGAIDVATALIEYAEKAAKEDPEVAKLVEEAKKLVAEAKAVLAAR
B6: design_622_fcc41892-afde-4fb9-b6e8-b664fffd6a75_1795_dldesign_0_cycle1_af2pred (protein)
chain: ANAQLAKGYLTAGQVYLQSPDAAYQEQAATAAQAAAAYAEADPAMADLAKQAKALEAEAKAKAAAAKAAA
B7: design_622_fcc41892-afde-4fb9-b6e8-b664fffd6a75_2371_dldesign_0_cycle1_af2pred (protein)
chain: SAAAAESNQELAKQLKAIAQANAKAGDAEAVERVARSAAAAAKAVSEHPEAQKALTEAAKEAQKLAQQVKAA
B8: design_622_fcc41892-afde-4fb9-b6e8-b664fffd6a75_1610_dldesign_0_cycle1_af2pred (protein)
chain: DDAAKLASLREFLAQLVEIAKAGNAEQARVMARNARAAARSVAAAVASAAEALALGAEAEAEILAIAQEKAAAA
B9: design_622_fcc41892-afde-4fb9-b6e8-b664fffd6a75_1878_dldesign_0_cycle1_af2pred (protein)
chain: GRQQELNQALGLTLEAAKKASELNKEVLPLVNEAASLIAKAYLTGDKELLKKAIEKLKKAAELASEEVKVLLKKAAEHAKKAIEL
B10: design_622_fcc41892-afde-4fb9-b6e8-b664fffd6a75_1097_dldesign_0_cycle1_af2pred (protein)
chain: SASEVAIKGGTALVNGAARAGIERIRRAGGGEADVERVKKIAEEAKKKIKAAKADAAKIGAIASEAVEEIRKLTEEVEKKA
B11: design_622_fcc41892-afde-4fb9-b6e8-b664fffd6a75_2129_dldesign_0_cycle1_af2pred (protein)
chain: AAAEAAARAALLAEGLALAHQAATFAAMAEYSPGVAPLAERARARLEAVTAAATPEVAAEIRAAYEASLARVRAALA
B12: design_622_fcc41892-afde-4fb9-b6e8-b664fffd6a75_413_dldesign_0_cycle1_af2pred (protein)
chain: SEKEEASKKLKELEEEGNKAYEKGKAAAAAGDTGAAGAELVKIVKMSSEAYKLSKYIPEEGKKVSDELSAKAVELSKLLTA
B13: design_622_fcc41892-afde-4fb9-b6e8-b664fffd6a75_655_dldesign_0_cycle1_af2pred (protein)
chain: SMEAAAREAGKAEAEKVFAEAKAEGLGLGEAAKRIHDIFSKVSKFNPEFGAIARNAALAELQKLALAADA
B14: design_622_fcc41892-afde-4fb9-b6e8-b664fffd6a75_667_dldesign_0_cycle1_af2pred (protein)
chain: SAEEAVRKGEELTREAIKLAEEAVKGTPEKAKKAVEEIVKKMAEAIKASPAYGLLIANQARAIYLEAGKEDEAKAVKEGYKKALELAA
B15: design_622_fcc41892-afde-4fb9-b6e8-b664fffd6a75_1090_dldesign_0_cycle1_af2pred (protein)
chain: AAALAEATAMQFVRQAKATTDPERKRALARGAALALQSVVSPEEAARKTAEMAEALGAPPEVIAAARALL
B16: design_622_fcc41892-afde-4fb9-b6e8-b664fffd6a75_2361_dldesign_0_cycle1_af2pred (protein)
chain: EQEKKAKELLKKVKELAKKAEETIKAGIAAGLPKEEIVGKGGELVVEAAKKAAELARVGTPEQAAEARKIVAAAIKYLLKVAAA
B17: design_622_fcc41892-afde-4fb9-b6e8-b664fffd6a75_1477_dldesign_0_cycle1_af2pred (protein)
chain: GEAVQTAVDALKLLSEERRRAAALVAADPENAEARAILERLEESFRAVARAAANPATAQEVGEAGIAEAERARERLAALA
B18: design_622_fcc41892-afde-4fb9-b6e8-b664fffd6a75_788_dldesign_0_cycle1_af2pred (protein)
chain: SAAAEQLTLAAVRALSASAVAAEDPASSEQLFAVARDIADAASPETRARGLAIVDAARARAAARRAARAAAA
B19: design_622_fcc41892-afde-4fb9-b6e8-b664fffd6a75_1089_dldesign_0_cycle1_af2pred (protein)
chain: AATKEEAQKAMVEASEVATELLRKAGEAYKAGDEELAEELRRAANELMRAMVQAAKDPAKGLEAVKKAVERGKELLKRAEEALKKA
B20: design_622_fcc41892-afde-4fb9-b6e8-b664fffd6a75_1349_dldesign_0_cycle1_af2pred (protein)
chain: AEASQALARRFIDATLAQMLAQIAAASAEEARRIAEAGLKAIEVAAQALPAEERAARVAEARERGAAAIAAKE
B21: design_622_fcc41892-afde-4fb9-b6e8-b664fffd6a75_1399_dldesign_0_cycle1_af2pred (protein)
chain: GAALAAAKGVAEQVKRVAEEAEAADPSLAPIMEEYKRRAEELLKKAQENASDEAKVNEYLAELVELLGEVARLRREALAA
B22: design_622_fcc41892-afde-4fb9-b6e8-b664fffd6a75_365_dldesign_0_cycle1_af2pred (protein)
chain: AEAAKKNIEIAAKAGEAAVKNLKTMKPEDAKKLYEVVKDLAEYMKEQGKKAPEQAELAKEKAEKIEEEAKKALKEVEEKGKKA
B23: design_622_fcc41892-afde-4fb9-b6e8-b664fffd6a75_2349_dldesign_0_cycle1_af2pred (protein)
chain: LTEELARETARGQRYAAELIALDPAAQELLEQVRRLSAAALQALLAGDEELAKKLAEEVKRLAEEIKARAEALK
B24: design_622_fcc41892-afde-4fb9-b6e8-b664fffd6a75_316_dldesign_0_cycle1_af2pred (protein)
chain: DALKVIEEYTKKALENIEDRELAALYLANMGVKVAQLVGDGSIGALAMKAAAEAYKSSVEEAKKIIKETAEKIKKIVE
B25: design_622_fcc41892-afde-4fb9-b6e8-b664fffd6a75_393_dldesign_0_cycle1_af2pred (protein)
chain: AAAEAAAKAAALKAKADAAAAKGEEYYAKGKEYAAKGDVEKASEYYLEAIKYYSEAAKYYAKVDPALADAAMKKAQEATKQMMALAK
B26: design_622_fcc41892-afde-4fb9-b6e8-b664fffd6a75_1828_dldesign_0_cycle1_af2pred (protein)
chain: EAAAREAAARRLAAALEAAEAAAAGPLGPRVAVAAAEVALEVLAAHPRLSPEAVRAAHRLLVLGGRAAGILAA
B27: design_622_fcc41892-afde-4fb9-b6e8-b664fffd6a75_1677_dldesign_0_cycle1_af2pred (protein)
chain: MEELEELKERSEEVKKRAEEAKKKGEELKKKSPKTAVAGNAVIALAKSAKELAEDPEKVEQAEKVLEIAEAIIKAA
B28: design_622_fcc41892-afde-4fb9-b6e8-b664fffd6a75_877_dldesign_0_cycle1_af2pred (protein)
chain: SEEYRRRAEELERRAREAAEEARRAERAEELRRYAEELRRIANEAMRLAMEAAQAGGDPEVVVRAVEVAVEALRAAGEAYRRAEELE
B29: design_622_fcc41892-afde-4fb9-b6e8-b664fffd6a75_786_dldesign_0_cycle1_af2pred (protein)
chain: DLLAEALRLAERAVEALREDPEEGRRLLEELAELGRRALAEKGDGLAVLLGLAARRALRLLEEDPEEARDFLERAVAFVRAQS
B30: design_623_6e2e8b1f-5d9a-4413-9869-27a184816b12_221_dldesign_0_cycle1_af2pred (protein)
chain: EEEEKRAAAKEAAALLEAAADDPATRGELVLQAIALLTRYPELAPYASAATRALALAAQEGVAAGAAALREVAAGVKALAE
B31: design_622_fcc41892-afde-4fb9-b6e8-b664fffd6a75_2272_dldesign_0_cycle1_af2pred (protein)
chain: DEAKKQLEIATKMAEYALKQAEAALKDGRTAGTVVPAQVKTLKLLAESAEATGLEEAKKKAEEFKKKAKELEKAAEKAK
B32: design_622_fcc41892-afde-4fb9-b6e8-b664fffd6a75_572_dldesign_0_cycle1_af2pred (protein)
chain: EEELKKAVEEAKKEAKKAIETATQAIKLAQNYPALQAMAQAVKDAAKKALEKAEKGDLETAKRELQALKANLQMAQLLLESAQAG
B33: design_622_fcc41892-afde-4fb9-b6e8-b664fffd6a75_1948_dldesign_0_cycle1_af2pred (protein)
chain: SEEALLLANQGVALASQGLIAGDDAKVKEGIKKIEEAKKLASPELAKTFDKLKATVEAMAAGTAAARAAAAAAA
B34: design_622_fcc41892-afde-4fb9-b6e8-b664fffd6a75_1801_dldesign_0_cycle1_af2pred (protein)
chain: QALLEAASAIVEAAELAAKEVGPAAANALLTEAGKLLATGEAGLKAAVAEIDKVAKQASPEVAKKLLELRDKAAA
B35: design_623_6e2e8b1f-5d9a-4413-9869-27a184816b12_67_dldesign_0_cycle1_af2pred (protein)
chain: SREEELERVEEAIATARDVLAGAELTAAQVSPELAAAALRSAARTAVVLFEGEARRAEDEEARERLRKAAEEARKVAA
B36: design_622_fcc41892-afde-4fb9-b6e8-b664fffd6a75_2288_dldesign_0_cycle1_af2pred (protein)
chain: SAEEEVLAKVKELRDKVEAAAADPAKAAEGAALAQEALAFLEENLPVIRAGGQELKDAVHALLRAIARHNAVYN
B37: design_622_fcc41892-afde-4fb9-b6e8-b664fffd6a75_876_dldesign_0_cycle1_af2pred (protein)
chain: AEAERLRAGAESVLKMADVAYQAAKASAANPAAVAQAIASMTAAYKNAAELYREAGDEEKAKAALAKGDADVAAAKALAA
B38: design_622_fcc41892-afde-4fb9-b6e8-b664fffd6a75_281_dldesign_0_cycle1_af2pred (protein)
chain: MKEKEKKLVEEAEKLLKEAKALPATPEGAQQAVQYGQKAAELGKKIKEAGGTKEAAEKAYQYANEAFKIAAQLGAQAA

target: CD276, Q5ZPR3
Sequence (Q5ZPR3 whole entry): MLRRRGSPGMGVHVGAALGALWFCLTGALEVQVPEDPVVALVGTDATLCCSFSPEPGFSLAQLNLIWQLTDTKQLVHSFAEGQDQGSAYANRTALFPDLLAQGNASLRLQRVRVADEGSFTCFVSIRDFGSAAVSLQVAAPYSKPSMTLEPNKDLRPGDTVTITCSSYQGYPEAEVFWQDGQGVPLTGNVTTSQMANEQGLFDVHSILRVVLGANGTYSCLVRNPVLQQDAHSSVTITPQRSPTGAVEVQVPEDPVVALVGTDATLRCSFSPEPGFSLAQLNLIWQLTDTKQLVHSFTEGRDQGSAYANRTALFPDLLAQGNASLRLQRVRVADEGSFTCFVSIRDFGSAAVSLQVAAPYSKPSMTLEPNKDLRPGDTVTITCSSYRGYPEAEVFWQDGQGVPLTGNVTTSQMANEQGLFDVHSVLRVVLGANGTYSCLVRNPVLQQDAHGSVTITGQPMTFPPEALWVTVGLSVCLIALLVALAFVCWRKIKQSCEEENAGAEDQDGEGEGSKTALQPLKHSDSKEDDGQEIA

Binding in a display sort, inactive:
B1 not found, B2 not found, B3 not found, B4 not found, B5 not found, B6 not found, B7 not found, B8 not found, B9 not found, B10 not found, B11 not found, B12 not found, B13 not found, B14 not found, B15 not found, B16 not found, B17 not found, B18 not found, B19 not found, B20 not found, B21 not found, B22 not found, B23 not found, B24 not found, B25 not found, B26 not found, B27 not found, B28 not found, B29 not found, B30 not found, B31 not found, B32 not found, B33 not found, B34 not found, B35 not found, B36 not found, B37 not found, B38 not found
